Only some compounds are listed: those with a hit (about 4.2% of all), similar ones and a draw of the others.
NALP1 inh = inhibitors of NALP1 inflammasome in yeast. inhibition, % at 10 µM. AID 2071. 0.61% of 280,000 active. S. cerevisiae NALP1/ASC/caspase-1 growth, X-gal OD620, 72 h; in the data active = inhibition mostly above about 24%, no sharp cut-off; inactive = mostly below about 32%
NALP3 yeast inh = inhibitors of NALP3 inflammasome in yeast | Yeast reconstituted NLRP3/ASC/caspase-1, beta-gal luminescence, 24 h | inhibition, % at 10 µM | 0.39% of 330,000 active | AID 2825;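 active = inhibition of 50% or more; inactive = inhibition below 50%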;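 also: plate controls were induced DMSO wells for no effect and uninduced yeast grown without galactose for full effect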
V-ATPase pHluor = regulators of yeast V-ATPase proton transport | S. cerevisiae, pHLuorin cytosolic pH fluorescence | response, % at 10 µM | 0.37% of 350,000 active; in the data active = response mostly above about 7.3%, no sharp cut-off; inactive = mostly below about 5.4%; also: actives read high
tim10-1 inh = inhibits growth of tim10-1 mutant yeast; AID 463190; inhibition, % at 20 µM; 2.2% of 330,000 active; S. cerevisiae tim10-1 ts strain growth, BacTiter-Glo, 24 h;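 active = inhibition of at least 40%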;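 also: mutant grown at 25 °C; 0% = DMSO wells with yeast and 100% = wells holding no yeast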
TIM10 inh = TIM10 yeast growth inhibition | inhibition, % at 10 µM | 1.4% of 330,000 active | AID 463195 | S. cerevisiae TIM10 strain growth, BacTiter-Glo luminescence, 24 h;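 active = inhibition of 40% or more at the single tested concentration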;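 also: wild-type TIM10 isogenic control strain grown at permissive 25 °C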
tim23-1 inh = inhibits growth of tim23-1 mutant yeast; inhibition, % at 20 µM; S. cerevisiae tim23-1 growth, BacTiter-Glo luminescence, 24 h; 1.3% of 330,000 active;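 active = growth inhibition of the mutant yeast at or above 50%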;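 also: temperature-sensitive mutant grown at 25 °C; plate controls were DMSO-treated mutant yeast for no effect and medium wells lacking yeast for full effect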
tim10-1 conf = confirmation of tim10-1 mutant yeast growth inhibitors; shares compounds with tim10-1 inh; S. cerevisiae tim10-1 ts strain growth, BacTiter-Glo, 24 h; inhibition, % at 20 µM; 56% of 7,400 active;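 active = inhibition of yeast growth at or above a set limit in either of two repeat tests at 20 µM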;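 also: tim10-1 mutant grown at permissive 25 °C to find synthetic lethal compounds; 0% = DMSO yeast wells and 100% = medium wells without yeast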
The depositor's hits bear a star; nt = no result shown.

SMILES	NALP1 inh	NALP3 yeast inh	V-ATPase pHluor	tim10-1 inh	TIM10 inh	tim23-1 inh	tim10-1 conf
Cc1cc(-c2nc3ccccc3o2)c2ccccc2n1	10	8	0	41*	21	42	22
CC[C@@H]1C=C(C)C[C@H](C)C[C@H](OC)[C@H]2O[C@@](O)(C(=O)C(=O)N3CCCC[C@H]3C(=O)O[C@H](/C(C)=C/[C@@H]3CC[C@@H](O)[C@H](OC)C3)[C@H](C)[C@@H](O)CC1=O)[C@H](C)C[C@@H]2OC	2	nt	nt	nt	nt	nt	nt
CSc1nc2nccc(/C=C\c3ccccc3)n2n1	-2	33	5	53*	24	34	38*
Cc1cc(NS(=O)(=O)c2ccc(C3CCCCC3)cc2)no1	7	22	1	41*	13	35	20
CCOc1ccccc1-c1nn2c(Cc3ccccc3)nnc2s1	4	3	-4	41*	38	35	6
CCOc1ccccc1CN1CCNC(=O)C1CC(=O)NCCCn1cccn1 (centres undefined)	-2	2	-2	-9	3	8	nt
Cc1cc(C)c2nc(N(CCN(C)C)C(=O)c3ccc(S(=O)(=O)N(C)CC4CCCO4)cc3)sc2c1 (centres undefined)	27	8	7	42*	15	22	3
CC(=O)c1ccc(-c2ccc([C@H]3[C@H]4C=CC[C@@H](C)[C@@H]4C(=O)N3Cc3ccccc3)c(F)c2)cc1	-3	12	2	20	6	20	nt
Cc1ccc(NC(=S)/N=C(\N)Nc2nc(C)c3cc(C)ccc3n2)c(C)c1	1	-5	-1	50*	32	48	37*
CCOC(=O)N1CCN(C(=O)COC(=O)C2CCN(S(=O)(=O)c3c(Cl)cccc3Cl)CC2)CC1	nt	7	-2	25	16	22	nt
CCCC(=O)Nc1cc(-c2nnc(OC)c3ccccc23)ccc1N1CCCCC1	27	-5	nt	49*	39	37	26
Cc1cc(N/N=C/c2ccccc2)nc(NCc2ccccc2)n1	56	30	2	-1	-28	1	nt
CSc1ccc(/C=N/NC(=O)CNc2ccc3ccccc3c2)cc1	11	28	-1	46*	-11	31	43*
O=C(NCc1ccccc1F)C1CCCN(S(=O)(=O)N2CCOCC2)C1 (centres undefined)	3	17	-2	0	-1	-6	nt
Cc1c(Cl)cccc1NC(=S)N1CCCCCC1	13	11	2	44*	24	29	16
O=C(Nc1ccc(S(=O)(=O)Nc2ncccn2)cc1)c1ccc2ncsc2c1	9	10	3	-10	13	-1	nt
CC(=O)C1[C@H](N(C)C)CC2C3CC=C4CC(O)CC[C@]4(C)C3CC[C@@]21C (some centres undefined)	31	28	1	3	-18	19	nt
COc1ccc(-n2c(C)nc3c(cnn3-c3ccc(Cl)cc3)c2=O)cc1	6	4	0	41*	25	30	8
CCCCOC1CC(c2ccc(OCc3ccc(OC)cc3)c(OC)c2)N(C)O1 (centres undefined)	22	17	1	30	25	17	nt
CC(/C=N/Nc1ncc(C)c(=O)[nH]1)=C\c1ccccc1	11	1	-4	41*	14	6	20
C#CCn1c(O)c(N=NC(=O)CNC(=O)c2cccnc2)c2ccccc21	3	12	1	22	-6	0	nt
CN(C)C(=O)C12CCC(C)(c3nc4ccccc4nc31)C2(C)C (centres undefined)	0	9	-1	42*	-4	20	10
CCOc1ccc(N(Cc2cc3ccc(C)cc3[nH]c2=O)S(=O)(=O)c2ccccc2)cc1	12	5	0	42*	3	45	15
Cc1ccc(S(=O)(=O)c2ccc(C)cc2)cc1	6	22	5	6	6	24	nt
COC(=O)N1C(=O)[C@@](c2ccccc2)(C2CCCCC2)N1C(=O)OC	22	-11	0	50*	-1	-1	45*
SMILES	NALP1 inh	NALP3 yeast inh	V-ATPase pHluor	tim10-1 inh	TIM10 inh	tim23-1 inh	tim10-1 conf
CSc1nc2nccc(-c3ccc(Cl)cc3)n2n1	7	-12	0	10	1	-6	nt
O=C(O)CCc1nc(-c2cccs2)no1	3	-1	2	-11	-1	6	nt
NC(=O)CC(NC(=O)Cc1ccc(Cl)cc1)c1ccc(NCCOc2ccccc2)c([N+](=O)[O-])c1 (centres undefined)	30	9	6	-2	-19	-4	nt
Cc1ccc2oc(C(=O)N3CCN(Cc4ncccc4C)CC3)c(C)c2c1	-1	16	2	41*	27	40	18
Clc1cccc(/C=N\Nc2nccs2)c1	-11	-9	6	48*	37	47	12
OC1CCN(c2c3c(nc4cc(-c5ccc(F)cc5)nn24)CCC3)CC1	-13	12	-1	45*	28	25	31
CN(NS(=O)(=O)c1ccc(Cl)cc1)c1ncc(C(F)(F)F)cc1Cl	-2	23	4	42*	14	27	26
O=[N+]([O-])c1cccc(COc2ccccc2CN2CCCC2)c1	nt	nt	1	nt	nt	nt	nt
O=C(Cn1nnc2ccccc2c1=O)NCC1CCC(C(=O)O)CC1 (centres undefined)	nt	5	-2	-5	6	-12	nt
CC(/C=C/c1ccccc1)=N\Nc1nc(C)cc(C)n1	34	28	1	17	8	25	nt
O=C(O)c1cc(-c2c[nH]c3ccccc23)nc2cc3ccccc3cc12	nt	5	-2	17	15	34	nt
CCN(CC)S(=O)(=O)c1cccc(NC(=O)c2ccc(SC)cc2OC)c1	2	-9	0	43*	20	32	37*
CC1(C2CC(C(F)(F)F)n3nc(C(=O)O)cc3N2)CC1 (centres undefined)	-2	3	1	-10	12	-2	nt
CC(=O)c1cccc(NC(=S)NC(=O)c2ccccc2)c1	41	20	3	31	-7	33	nt
C/C(CCc1oc2ccc(Cl)cc2c1-c1ccc(C)o1)=N\O	23	7	-2	42*	37	26	43*
N#C/C(=N\Nc1cccc(Cl)c1)C(=O)c1ccccc1	3	44	-7	42*	15	36	25
COc1ccccc1C(=O)Nc1ccccc1C(=O)N1C(C)CCCC1C (centres undefined)	15	-10	-1	44*	8	28	32*
O=C1c2ccccc2C(=O)N1CC1c2ccccc2CCN1S(=O)(=O)c1cnc[nH]1 (centres undefined)	2	12	-4	11	7	-3	nt
O=C(CCCc1ccccc1)N=C1SC2CS(=O)(=O)CC2N1c1ccccc1F (centres undefined)	15	13	1	22	0	9	nt
COc1ccc(C(=O)CCC(=O)Nc2cccnc2)cc1OC	-12	12	-1	12	-6	10	nt
COc1ccccc1C1CCN(Cc2cccc([N+](=O)[O-])c2)CC1	18	16	3	18	-5	-5	nt

Screens deposited in PubChem BioAssay by several laboratories.
